From PubChem BioAssay
Rows were chosen to be rich in hits. Some 3.5% of all compounds tested hit in one or more screens of this group.
mHTT CaM bind: mHTT-calmodulin interaction abrogation | AlphaScreen His-mHTT/GST-CaM binding, luminescence | inhibition, % at 15 µM | 3.6% of 190,000 active | AID 1671202
Pf apPOL block: Pf-apPOL DNA polymerase inhibition; Recombinant Pf-apPOL, molecular beacon fluorescence, 1.5 h; inhibition, % at 10 µM; 0.25% of 210,000 active
Hits are given with their value; 0 = inactive; - = not tested or not shown; ! = a repeat was not active. Rule as the data show it: active = inhibition above about 50%; inactive = the rest.

SMILES	mHTT CaM bind	Pf apPOL block
Cc1cc2[nH]c(C(=O)Nc3ccc(F)c(F)c3)c(CN(C)C)c2s1	0	0
CCC(C(=O)Nc1ccccn1)c1ccccc1 (centres undefined)	0	0
O=C(O)c1cccc(NC2=CC(=NS(=O)(=O)c3ccc(F)cc3)c3ccccc3C2=O)c1	0	0
COc1ccc(C(=O)NC2CCN(c3ccc(C)cc3)C2=O)cc1 (centres undefined)	0	0
Oc1ccc(C2CC3CCC2C3)cc1O (centres undefined)	54	0
Cc1nc2c(C(=O)NCCc3ccccc3)c[nH]n2c(=O)c1Cl	0	0
O=C1OC(/C=C/c2ccccc2)=NC/1=C/c1cccc(Br)c1	0	0
Cc1ccc(N(CC(=O)Nc2ccc(F)cc2)S(C)(=O)=O)c(C)c1	0	74.5
COc1ccccc1NC(=O)c1cc(S(=O)(=O)NCCc2ccc(Cl)cc2)ccc1F	0	0
CCOc1ccccc1C(=O)NCc1cccnc1	0	0
O[C@@H]1C[C@H](c2ccc(Cl)cc2)N(CC2CCCCC2)C[C@H]1n1cc(C2CC2)nn1	0	0
COc1ccc(C(CCN2CCCC2)c2c(OC)cc(OC)c3c(-c4ccccc4)cc(=O)oc23)cc1 (centres undefined)	98.3	0
CCc1ccccc1N1C(=O)CCC1(C)C(=O)NCCOC (centres undefined)	0	0
N#CC1=C(N)OC2=C(C(=O)CC(c3ccccc3)C2)C1c1c[nH]c2ccccc12 (centres undefined)	58	0
Cc1ccc(Cn2c(CN3CCC(C(=O)NCCN(C)C)CC3)cc3ccccc32)cc1	99	0
O=C(Nc1nnc(C2CC(=O)N(c3ccc(F)cc3)C2)o1)c1cccc(F)c1 (centres undefined)	0	0
Cc1cc(OC(=O)CC(C)C)c([N+](=O)[O-])c(=O)[nH]1	0	0
O=C(NCc1cc(-c2ccc3c(c2)OCO3)on1)c1cc(-c2cccs2)[nH]n1	0	0
CCc1ccc(-c2cc(O)cc3sc(=O)oc23)cc1	73	0
Brc1cccc(-c2noc(CSc3nccn3-c3ccccc3)n2)c1	63	0
CCCNC(=O)C1CCN(c2nnc(-c3ccc(OC)cc3)o2)CC1	0	0
CCOc1cccc2cc(C(=O)NC(C)=O)c(=Nc3ccccc3C)oc12	0	0
O=C(NCC1CCCO1)c1cc(Sc2ccc(F)cc2)nc2ccccc12 (centres undefined)	0	0
O=C(CCC1CCCC1)NCc1ccc2[nH]c3c(c2c1)CCCC3	100.2	0
Cn1ccnc1Sc1cnc(SCc2ccc(Cl)cc2)nc1-c1ccc(Cl)cc1	-	0
SMILES	mHTT CaM bind	Pf apPOL block
Cc1cccc2c1[nH]c1nc(NN)nnc12	66.5	0
Nc1ccc2nc(-c3ccccc3Br)[nH]c2c1	57	0
Cc1nc(-c2cccnc2)nc2c1CCC(=O)N2Cc1cccnc1	0	0
CCOc1cc(C(Nc2ccccn2)c2ccc3cccnc3c2O)ccc1O (centres undefined)	100	0
CC1CN(C(=O)c2ccoc2)CC1c1nc(-c2ccncc2)no1 (centres undefined)	0	0
CCOc1ccc(CC(=O)N2CCc3[nH]ncc3C2)cc1	0	0
COc1ccc(-c2csc(=Nc3ccc(F)cc3)n2CCO)cc1F	53.0	0
CN1C(=O)c2ccc(Oc3cccc([N+](=O)[O-])c3)cc2C1=O	0	0
CCOc1cccc(CNC(=O)c2nc(C)n(C3CCN(S(C)(=O)=O)CC3)c2C)c1	0	0
CS(=O)(=O)N1CCc2ccc(C(=O)Nc3ccccc3F)cc21	0	0
Cc1ccc(CNC(=O)c2oc3ccc(S(=O)(=O)N4CCCCC4)cc3c2C)cc1	0	0
Cc1cc(C)n(C(C)CC(=O)N2CCN(S(=O)(=O)c3ccc(Cl)cc3)CC2)n1 (centres undefined)	0	0
O=C(Nc1cc(Cl)ccc1F)C1CC(=O)N(c2ccc3c(c2)CCN3C(=O)C2CC2)C1 (centres undefined)	0	0
Cc1cc(C2(c3ccc(O)c(C)c3)C(=O)N(C)c3ccc(Br)cc32)ccc1O	87	0
COc1ccc2nc(SCc3cccc([N+](=O)[O-])c3)nc(C)c2c1	0	0
O=C(NCc1ccc(C(F)(F)F)cc1)C1CCN(c2cncnc2N2CCCC2)CC1	83	0
COc1ccc(NC2C3CC4CC(C3)CC2C4)cc1OC (centres undefined)	62	0
Cc1ccc(-c2cc(C(=O)N3CCN(c4ccccn4)CC3)c(C)[nH]2)cc1C	98	0
CC1=NOC(=O)/C1=C/c1ccc(OCc2cccc(F)c2)c(Cl)c1	0	0
O=C1CCCC2=C1C(c1ccc(Br)cc1)C1C(=O)c3ccccc3C1=N2 (centres undefined)	69	0
Cc1csc(-c2nnc(NC(=O)COc3ccccc3F)o2)c1	0	0
CC(C)(C)C(=O)Oc1ccc2c(c1)OC(=Cc1cccs1)C2=O	0	0
O=C1C2=C(SC3OC(CO)C(O)C(O)C3O2)C(=O)c2ccccc21 (centres undefined)	-	0
COc1ccccc1CNS(=O)(=O)c1ccc(C)c([N+](=O)[O-])c1	0	0
COc1ccc(C(CCN2CCCC(C)C2)c2c(OC)cc(OC)c3c(C)cc(=O)oc23)cc1 (centres undefined)	0	0
SMILES	mHTT CaM bind	Pf apPOL block
COc1ccc(S(=O)(=O)N(CC(=O)N2CCC(C(N)=O)CC2)c2ccc(C)cc2)cc1OC	0	0
COc1cc(/C=C2/C(=O)N(c3cccc(Cl)c3)N=C2C)cc(Br)c1O	78	0
COCC(=O)Nc1ccc(-c2ccc3nnc(-c4ccncc4)n3n2)cc1	0	0
CCN(CC)c1ccc(Nc2nc(-c3ccc(Cl)c(Cl)c3)cs2)cc1	97	0
COc1cccc(CN2CCc3c(cc(C(=O)Nc4cccc(C)c4C)n3C)C2)c1	0	0
COc1ccc(NC(=O)N2CCC3(CC2)Nc2cc(F)ccc2-n2cccc23)cc1OC	61.1	0
CC1=NN(c2cccc(C(=O)O)c2)C(=O)/C1=C/c1ccc(-c2ccc(Br)cc2)o1	61	0
CCN(C)c1nc(-c2ccccc2F)c2c(N)n(C)nc2n1	0	0
CCc1ccc(C(=O)Nc2nnc3ccccn23)cc1	58.3	0
Cn1cc(C(c2ccc(Br)o2)c2cn(C)c3ccccc23)c2ccccc21	0	0
COc1ccc(N2CC(c3nnc(NC(=O)c4ccc(Cl)cc4)o3)CC2=O)cc1 (centres undefined)	0	0
COc1ccccc1C1CC(c2ccc(C)cc2)Nc2nc(N)nn21 (centres undefined)	0	0
COc1ccccc1CNC(=O)C1CCN(Cc2cn(C)c3ccc(Cl)cc23)CC1	0	0
O=C(CCC1CCCC1)N1CCc2nc[nH]c2C1	0	0
CCN(CC)CCn1c(-c2ccccc2)csc1=Nc1ccccc1	0	0
O=C(O)COc1ccccc1O	94!	0
Cn1ncc(N2CCCC(C(=O)NCCCc3ccccc3)C2)cc1=O (centres undefined)	0	0
Cc1cccc(N=Cc2cc(Cl)cc(Cl)c2O)c1C	-	0
CCc1nc(C2CCCN(C(=O)c3ccc(Br)o3)C2)n[nH]1 (centres undefined)	0	0
CC(=O)N1CCN(c2ccc(Cl)cc2C)C(=O)C1C (centres undefined)	0	0
Cc1occc1C(=O)N1CCN(c2ccccn2)CC1	0	0
COc1ccccc1CCC(=O)N1CCc2c(nc3cc(-c4ccccc4)[nH]n3c2=O)C1	59	0
